The values that follow come from patent publication US20180258417, “RAPID CHARACTERIZATION OF CAS ENDONUCLEASE SYSTEMS, PAM SEQUENCES AND GUIDE RNA ELEMENTS” (PIONEER HI-BRED INTERNATIONAL, INC., published 2018).

In assay [1] the target is T1, Blat Cas9 (Brevibacillus laterosporus SSP360D4).
T1 chain: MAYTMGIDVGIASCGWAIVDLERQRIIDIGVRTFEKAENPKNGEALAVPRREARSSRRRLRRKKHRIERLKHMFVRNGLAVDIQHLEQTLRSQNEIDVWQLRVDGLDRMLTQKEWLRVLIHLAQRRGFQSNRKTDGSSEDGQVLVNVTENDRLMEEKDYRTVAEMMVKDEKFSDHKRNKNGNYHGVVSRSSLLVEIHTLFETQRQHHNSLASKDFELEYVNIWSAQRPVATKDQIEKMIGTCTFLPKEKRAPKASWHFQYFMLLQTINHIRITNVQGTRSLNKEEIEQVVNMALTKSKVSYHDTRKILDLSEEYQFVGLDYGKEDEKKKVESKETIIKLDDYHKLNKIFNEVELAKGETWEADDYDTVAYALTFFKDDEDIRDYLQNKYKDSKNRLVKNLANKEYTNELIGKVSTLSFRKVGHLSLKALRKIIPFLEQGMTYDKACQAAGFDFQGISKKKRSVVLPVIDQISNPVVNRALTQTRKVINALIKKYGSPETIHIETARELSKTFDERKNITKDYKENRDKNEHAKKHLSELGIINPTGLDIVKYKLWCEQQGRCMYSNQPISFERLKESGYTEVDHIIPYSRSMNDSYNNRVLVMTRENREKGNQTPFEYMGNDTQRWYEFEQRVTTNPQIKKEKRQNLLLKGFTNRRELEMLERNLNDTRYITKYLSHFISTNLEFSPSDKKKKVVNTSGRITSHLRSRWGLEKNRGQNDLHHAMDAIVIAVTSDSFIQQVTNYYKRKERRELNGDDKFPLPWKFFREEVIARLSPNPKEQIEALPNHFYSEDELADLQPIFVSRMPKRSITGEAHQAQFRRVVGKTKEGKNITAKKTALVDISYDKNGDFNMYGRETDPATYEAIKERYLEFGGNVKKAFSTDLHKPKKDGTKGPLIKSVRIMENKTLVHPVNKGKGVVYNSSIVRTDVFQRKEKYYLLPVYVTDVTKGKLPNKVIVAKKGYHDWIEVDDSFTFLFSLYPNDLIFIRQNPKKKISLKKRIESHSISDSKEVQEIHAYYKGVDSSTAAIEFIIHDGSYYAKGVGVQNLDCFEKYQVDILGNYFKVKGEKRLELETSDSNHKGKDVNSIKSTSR
The experiment in a line: cleavage_in_vitro; PAM position 7 A to C; 10 mM MgCl2, 15 C. The conditions noted are these: tags: C-terminal His (pBAD24-CHis). The text has this:
(§1) To validate the PAM specificity for Blat Cas9, plasmids were engineered to contain mutations ([…] (reference), […], […], […], […], […] with mutations shown in bold and underlined, FIG. 39) in the most conserved residues of the PAM immediately downstream of a 20 base pair region matching the variable targeting domain T1 (SEQ ID NO: 141). In vitro cleavage reactions with the various PAM sequences were initiated by mixing supercoiled plasmid DNA with pre-assembled Blat Cas9-sgRNA complex (1:1 v/v ratio) at 15° C. The final reaction mixture contained 3 nM plasmid, 50 nM Cas9, 10 mMTris-HCl (pH 7.5 at 37° C.), 100 mM NaCl, 1 mM DTT and 10 mM MgCl2 in a 100 μI reaction volume. Aliquots were removed at timed intervals and quenched with phenol/chloroform. The aqueous phase was mixed with 3× loading dye solution (0.01% (w/v) bromophenol blue and 75 mM EDTA in 50% (v/v) glycerol) and reaction products analyzed by agarose gel electrophoresis. The amount of supercoiled (SC) form was evaluated by densitometric analysis of ethidium bromide stained gels using the software ImageJ. Values of reaction rate constants were obtained as described by Szczelkun, et al., (2014) Proc. Natl. Acad. Sci. USA 111:9798-9803). Replacement of the C nucleotide at the 5th position abolished plasmid DNA cleavage confirming its key role in Blat Cas9 PAM recognition (FIG. 39).

The target of assay [2] is T1, Blat Cas9. The experiment in a line: cleavage_in_vitro; PAM position 8 A to C; 10 mM MgCl2, 15 C. Conditions: tags: C-terminal His (pBAD24-CHis).
From the text: as §1

B1: Blat sgRNA direct ; T1 + GTCCCGCA PAM (ssRNA ; dsDNA)
RNA: GGGCGCUAAAGAGGAAGAGGACAGCUAUAGUUCCUUACUGAAAGGUAAGUUGCUAUAGUAAGGGCAACAGACCCGAGGCGUUGGGGAUCGCCUAGCCCGUUUUUACGGGCUCUCCCCAUAUUCAAAAUAAUGACAGACGAGCACCUUGGAGCAUUUAUUUCCGAGGUGCUUUUUUUU
DNA 1: CGCTAAAGAGGAAGAGGACAGTCCCGCA
DNA 2: TGCGGGACTGTCCTCTTCCTCTTTAGCG
modifications: [NONE]
For the molecule B1, the “cleavage rate decrease vs reference PAM” value in the assay with Blat Cas9 [1] was 43 fold decrease in rate.

B2: Blat sgRNA direct ; T1 + GTCCCGAC PAM (ssRNA ; dsDNA)
RNA: GGGCGCUAAAGAGGAAGAGGACAGCUAUAGUUCCUUACUGAAAGGUAAGUUGCUAUAGUAAGGGCAACAGACCCGAGGCGUUGGGGAUCGCCUAGCCCGUUUUUACGGGCUCUCCCCAUAUUCAAAAUAAUGACAGACGAGCACCUUGGAGCAUUUAUUUCCGAGGUGCUUUUUUUU
DNA 1: CGCTAAAGAGGAAGAGGACAGTCCCGAC
DNA 2: GTCGGGACTGTCCTCTTCCTCTTTAGCG
In the assay with Blat Cas9 [2], B2 returned a binding signal of 12 fold decrease in rate.
